Reference: PubChem BioAssay (NCATS)
Inconclusive results are not listed. Unless noted, the call rests on the fitted dose curve; in most records, active means well fitted curve in either direction with a large enough effect (not every such curve was filed as active); inconclusive means small, poorly fitted or top-dose-only effect, or another doubt; inactive means flat fitted curve, though single readings scatter.

Columns and labels:
[1] = AP1 Signaling Pathway (AID 357); conditions: ME-180 AP-1-bla reporter, EGF-induced, beta-lactamase ratio, 5 h; at 17.2 µM (top of the series) unless noted;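 further: ME-180 reporter cells stimulated with EGF at its EC50 level; on the % scale 0 is the no-effect control and ±100 the full control effect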
Method in brief: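 Beta-lactamase reporter under AP-1 response element, ME-180 background. Stimulus: EC50 EGF. Compound exposure 5 h, 37 °C. Detection: CCF4, 2.5 h RT, 460/530 nm. Values: AC50 from titration.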

[2] = NFAT Signaling Pathway (AID 444); conditions: Jurkat NFAT-bla M1, carbachol, beta-lactamase ratio, 5 h; at 17.2 µM (top of the series) unless noted;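 further: carbachol stimulus at about its EC50 of 1 µM final; on the % scale 0 is the no-effect control and ±100 the full control effect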
Method in brief: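 Jurkat cells with NFAT-driven β-lactamase reporter and co-expressed M1 receptor, stimulated with carbachol (final 1 uM, ~EC50), compound titration, 5 h at 37 °C. CCF4 loaded 1 h at RT; 460/530 nm ratio gave %activity and AC50.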

[3] = Stat Signaling Pathway (AID 446); conditions: ME-180 (cervical carcinoma) SIE beta-lactamase reporter, IL-6 stimulated, 5 h; at 17.2 µM (top of the series) unless noted;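 further: ME-180 cervical cancer cells given 40 pM IL-6 alongside compound; SIE-controlled beta-lactamase reporter measured as 460/530 nm FRET emission ratio; on the % scale 0 is the no-effect control and ±100 the full control effect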
Method in brief: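 Emission at 460 and 530 nm (excitation 405 nm) reports SIE-controlled beta-lactamase in ME-180 cells. Cells received compound with 40 pM IL-6 for 5 hrs at 37 C; data scaled between 300 pM IL-6 and 125 nM JAK-inhibitor controls.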

[4] = molecular target: Glucocorticoid receptor (Homo sapiens) (UniProt P04150); assay: GR-GFP Redistribution (AID 450;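 active means compounds whose dose series gives a full or clear partial fitted curve of increased nuclear translocation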; further: potency means the concentration at half of the fitted maximal effect)
Sequence of Glucocorticoid receptor (Homo sapiens) (P04150 whole entry, looked up): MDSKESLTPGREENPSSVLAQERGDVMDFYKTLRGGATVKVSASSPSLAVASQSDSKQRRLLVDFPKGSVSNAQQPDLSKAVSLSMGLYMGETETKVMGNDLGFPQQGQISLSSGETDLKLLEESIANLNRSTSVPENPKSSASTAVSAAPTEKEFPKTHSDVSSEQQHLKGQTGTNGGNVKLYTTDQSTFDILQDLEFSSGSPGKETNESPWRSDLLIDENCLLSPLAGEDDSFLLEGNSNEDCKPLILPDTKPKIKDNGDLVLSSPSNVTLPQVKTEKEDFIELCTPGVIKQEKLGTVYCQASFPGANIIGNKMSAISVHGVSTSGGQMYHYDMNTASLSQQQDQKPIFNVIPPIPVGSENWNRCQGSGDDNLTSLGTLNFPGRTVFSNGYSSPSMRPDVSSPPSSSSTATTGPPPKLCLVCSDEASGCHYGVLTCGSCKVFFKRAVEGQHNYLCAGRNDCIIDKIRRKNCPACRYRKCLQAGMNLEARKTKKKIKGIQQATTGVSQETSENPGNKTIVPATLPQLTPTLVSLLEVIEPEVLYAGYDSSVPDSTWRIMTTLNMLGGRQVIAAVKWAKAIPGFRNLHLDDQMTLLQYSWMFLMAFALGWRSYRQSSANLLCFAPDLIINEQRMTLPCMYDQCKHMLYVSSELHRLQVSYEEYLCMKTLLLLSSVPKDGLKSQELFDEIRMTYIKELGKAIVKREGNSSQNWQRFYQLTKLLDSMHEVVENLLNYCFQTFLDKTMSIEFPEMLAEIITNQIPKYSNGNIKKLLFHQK

O=C(Cc1cscn1)c1ccc(O)cc1O
inactive: activity change, negative = inhibition [1] 4.71% | activity change, negative = inhibition [2] 4.07% | activity, negative = inhibition [3] 12.7% | Potency [4] > 20.6 µM

Cc1nc(Nc2ncc3c(n2)CCCC3=O)nc2ccccc12
inactive: activity change, negative = inhibition [1] 16.8% | activity change, negative = inhibition [2] 19.8% | activity, negative = inhibition [3] 0.527% | Potency [4] > 20.6 µM

Cn1c(=O)c2c(nc(NCc3ccco3)n2CCc2ccccc2)n(C)c1=O
inactive: activity change, negative = inhibition [1] -0.525% | activity change, negative = inhibition [2] -24% | activity, negative = inhibition [3] -5.04% | Potency [4] > 20.6 µM

Cc1cc(C)n(-c2ncnc3sc(C)c(C)c23)n1
inactive: activity change, negative = inhibition [1] -15.7% | activity change, negative = inhibition [2] -7.26% | activity, negative = inhibition [3] 6.68% | Potency [4] > 20.6 µM

Cc1cc(C)c2nc(SCCC#N)nc(C)c2c1
inactive: activity change, negative = inhibition [1] -4.73% | activity change, negative = inhibition [2] 11.8% | activity, negative = inhibition [3] 6.57% | Potency [4] > 20.6 µM

COc1cccc(OC)c1C(=O)Nc1nc2ccc(S(C)(=O)=O)cc2s1
inactive: activity change, negative = inhibition [1] -25.1% | activity change, negative = inhibition [2] 21% | activity, negative = inhibition [3] -10.6% | Potency [4] > 20.6 µM

CC(=O)N=C(N)Sc1nc2ccccc2[nH]1
inactive: activity change, negative = inhibition [1] 12.8% | activity change, negative = inhibition [2] -12.3% | activity, negative = inhibition [3] 1.5% | Potency [4] > 20.6 µM

CCc1nc2c(sc3nc(N4CCOCC4)c4c(c32)CC(C)(C)OC4)c(=O)o1
inactive: activity change, negative = inhibition [1] 3.92% | activity change, negative = inhibition [2] -0.695% | activity, negative = inhibition [3] -6.95% | Potency [4] > 20.6 µM

CCCCCC(=O)N1CC2(C)CN(C(=O)CCCCC)CC(C)(C1)C2=O
inactive: activity change, negative = inhibition [1] 4.08% | activity change, negative = inhibition [2] -13.6% | activity, negative = inhibition [3] 5.3% | Potency [4] > 20.6 µM

COC(=O)c1cc(Br)c(=O)n(Cc2cccnc2)c1
inactive: activity change, negative = inhibition [1] 2.36% | activity change, negative = inhibition [2] 10.7% | activity, negative = inhibition [3] 9.48% | Potency [4] > 20.6 µM

NS(=O)(=O)c1cc2c(cc1Cl)NC(C1C[C@H]3C=C[C@@H]1C3)NS2(=O)=O (some centres undefined)
inactive: activity change, negative = inhibition [1] 4.88% | activity change, negative = inhibition [2] -20.1% | activity, negative = inhibition [3] -0.0433% | Potency [4] > 20.6 µM

CCOc1ccc(S(=O)(=O)N(C)C)cc1-c1nc2c(C(C)(C)C)nn(C)c2c(=O)[nH]1
inactive: activity change, negative = inhibition [1] 5.08% | activity change, negative = inhibition [2] 8.6% | activity, negative = inhibition [3] -17.2% | Potency [4] > 20.6 µM

COC(=O)c1n[nH]c2ccccc12
inactive: activity change, negative = inhibition [1] 9.29% | activity change, negative = inhibition [2] 15.6% | activity, negative = inhibition [3] -6.08% | Potency [4] > 20.6 µM

O=C(C1=C(O)C(=O)N(CCCN2CCOCC2)C1c1ccccn1)c1cccs1 (centres undefined)
inactive: activity change, negative = inhibition [1] -0.154% | activity change, negative = inhibition [2] -1.18% | activity, negative = inhibition [3] -0.582% | Potency [4] > 20.6 µM

N#Cc1nc(COc2ccccc2F)oc1NCCCn1ccnc1
inactive: activity change, negative = inhibition [1] -26.4% | activity change, negative = inhibition [2] -21.7% | activity, negative = inhibition [3] 5.2% | Potency [4] > 20.6 µM

CCCOc1ccc(CSC(CC(=O)O)C(=O)O)cc1 (centres undefined)
inactive: activity change, negative = inhibition [1] 4.79% | activity change, negative = inhibition [2] 13.3% | activity, negative = inhibition [3] 6.22% | Potency [4] > 20.6 µM

O=P(Cc1nnco1)(c1ccccc1)c1ccccc1
inactive: activity change, negative = inhibition [1] -8.6% | activity change, negative = inhibition [2] -9.88% | activity, negative = inhibition [3] -0.63% | Potency [4] > 20.6 µM

Cc1cc(C)n(C(=O)CNC(=O)c2cccs2)n1
inactive: activity change, negative = inhibition [1] 10.9% | activity change, negative = inhibition [2] 3.15% | activity, negative = inhibition [3] 4.05% | Potency [4] > 20.6 µM

CC1C[C@@]2(NC(=O)NC2=O)C(C)CN1C (some centres undefined)
inactive: activity change, negative = inhibition [1] 5.36% | activity change, negative = inhibition [2] -4.32% | activity, negative = inhibition [3] 5.03% | Potency [4] > 20.6 µM

Cn1c(/C(C#N)=C/Nc2ccccn2)nc2ccccc21
inactive: activity change, negative = inhibition [1] -8.79% | activity change, negative = inhibition [2] -5.83% | activity, negative = inhibition [3] 8.51% | Potency [4] > 20.6 µM

COc1ccc2c(c1)n([O-])c1c([n+]2=O)CCC1
inactive: activity change, negative = inhibition [1] 13.4% | activity change, negative = inhibition [2] -5.03% | activity, negative = inhibition [3] 7.82% | Potency [4] > 20.6 µM

C=CCn1c(C2CC(=O)N(c3ccc(C)cc3)C2)nc2ccccc21 (centres undefined)
inactive: activity change, negative = inhibition [1] -0.041% | activity change, negative = inhibition [2] 5.1% | activity, negative = inhibition [3] 5.25% | Potency [4] > 20.6 µM

COc1ccc(/C(O)=C2/C(=O)C(=O)N(CCN3CCOCC3)C2c2ccccn2)cc1 (centres undefined)
inactive: activity change, negative = inhibition [1] 7.11% | activity change, negative = inhibition [2] 6.7% | activity, negative = inhibition [3] 0.702% | Potency [4] > 20.6 µM

CN(C)CCCN1C(=O)C(O)=C(C(=O)c2cc3ccccc3o2)C1c1ccccc1 (centres undefined)
inactive: activity change, negative = inhibition [1] 8.55% | activity change, negative = inhibition [2] -4.4% | activity, negative = inhibition [3] 1.48% | Potency [4] > 20.6 µM

c1ccc(-c2nnc(OCCN3CCOCC3)c3ccccc23)cc1
inactive: activity change, negative = inhibition [1] -8.82% | activity change, negative = inhibition [2] 5.5% | activity, negative = inhibition [3] 5.26% | Potency [4] > 20.6 µM

CCCC(C)n1[nH]c(=O)cc1N (centres undefined)
inactive: activity change, negative = inhibition [1] 11.2% | activity change, negative = inhibition [2] 8.48% | activity, negative = inhibition [3] 3.57% | Potency [4] > 20.6 µM
